Measurements from publication PMC4336329 (PLoS ONE, 2015).
In all, about 310,000 compounds went through this assay and about 14,000 (4.5%) showed an effect of 50% or more. The effect is printed as a negative number. Shown is part of a subset that was picked to be rich in strong results.

Target: human ether-à-go-go-related gene (hERG) potassium channel (human, UniProt Q12809)
Test: primary screen, population patch clamp on CHO cells stably expressing hERG; higher = less effect of the substance
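Note: peak tail current of the secondary pulse compared with the same well before compound.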

Sequence of human ether-à-go-go-related gene (hERG) potassium channel (Q12809 whole entry, looked up): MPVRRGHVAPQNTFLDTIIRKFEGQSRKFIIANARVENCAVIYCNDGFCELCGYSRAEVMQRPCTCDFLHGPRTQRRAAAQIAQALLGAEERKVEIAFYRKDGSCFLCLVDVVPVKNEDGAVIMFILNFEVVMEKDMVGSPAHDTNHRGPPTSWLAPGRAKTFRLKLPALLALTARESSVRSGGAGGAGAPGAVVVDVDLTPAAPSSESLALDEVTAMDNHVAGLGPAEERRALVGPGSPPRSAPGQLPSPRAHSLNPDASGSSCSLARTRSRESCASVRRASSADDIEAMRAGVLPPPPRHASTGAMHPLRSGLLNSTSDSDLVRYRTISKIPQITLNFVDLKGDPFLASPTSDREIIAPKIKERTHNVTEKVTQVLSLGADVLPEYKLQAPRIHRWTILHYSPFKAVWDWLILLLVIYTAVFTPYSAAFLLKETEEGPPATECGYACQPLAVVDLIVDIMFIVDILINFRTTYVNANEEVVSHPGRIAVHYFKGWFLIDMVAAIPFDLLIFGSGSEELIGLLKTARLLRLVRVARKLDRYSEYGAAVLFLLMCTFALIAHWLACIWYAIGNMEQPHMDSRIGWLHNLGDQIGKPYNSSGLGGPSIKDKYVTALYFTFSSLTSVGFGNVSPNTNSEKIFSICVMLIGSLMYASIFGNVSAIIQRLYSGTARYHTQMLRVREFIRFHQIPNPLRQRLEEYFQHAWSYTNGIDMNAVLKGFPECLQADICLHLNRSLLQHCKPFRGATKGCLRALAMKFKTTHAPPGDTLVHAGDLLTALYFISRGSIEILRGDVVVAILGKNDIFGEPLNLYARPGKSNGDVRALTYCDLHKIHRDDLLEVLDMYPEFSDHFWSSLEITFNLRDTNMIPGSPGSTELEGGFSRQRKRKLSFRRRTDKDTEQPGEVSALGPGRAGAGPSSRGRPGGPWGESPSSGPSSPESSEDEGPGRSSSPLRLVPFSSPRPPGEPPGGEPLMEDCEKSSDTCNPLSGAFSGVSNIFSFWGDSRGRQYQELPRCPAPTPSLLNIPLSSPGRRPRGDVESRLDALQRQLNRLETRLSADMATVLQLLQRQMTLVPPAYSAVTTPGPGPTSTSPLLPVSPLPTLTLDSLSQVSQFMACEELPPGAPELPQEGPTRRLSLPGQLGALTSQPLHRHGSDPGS

In order of falling “hERG current change (%, negative = inhibition) at 10uM” value:
1. O=C(O)c1ccc(COc2ccc3c4c(c(=O)oc3c2)CCC4)o1  21.4%
2. COc1ccccc1-n1c(=O)c2c3c(sc2n2c(=S)[nH]nc12)CCC3  21.1%
3. COc1ccc(/C=C(\NC(=O)c2ccc(Cl)cc2)C(=O)NCCCn2ccnc2)cc1OC  13.9%
4. NS(=O)(=O)c1ccc(NC(=O)COC(=O)CSc2n[nH]c(-c3ccccc3)n2)cc1  12%
5. CC(=O)Nc1nc(CC(C)C)cc(-c2ccccc2)c1C#N  4.98%
6. Cc1c(-n2c(SCC(C)C)nc3ccccc3c2=O)c(=O)n(-c2ccccc2)n1C  0.437%
7. CN(C)c1ccc(/C=C(/NC(=O)c2ccccc2)C(=O)NCCCn2ccnc2)cc1  0.277%
8. O=C(Nc1cc(C(F)(F)F)ccc1Cl)c1ccc(NC(=O)C(F)(F)F)cc1  0.159%
9. O=C(NCCCn1ccnc1)/C(=C\c1cccnc1)NC(=O)c1cccc(Br)c1  -0.509%
10. O=C(NCCCn1ccnc1)C(Cl)(Cl)Cl  -0.517%
11. COc1ccc(CNC(=O)c2cc(-c3cccs3)on2)cc1  -2.38%
12. Cc1cccc(-c2n[nH]c(=S)n2Cc2ccccc2)c1  -2.87%
13. CCOC(=O)C1=CN(c2cccc(F)c2)C=C(C(=O)OCC)C1c1cc(OC)c(O)c([N+](=O)[O-])c1  -3.91%
14. COc1cc(C(=O)NCc2ccco2)c(Br)c(OC)c1OC  -4.22%
15. COc1ccccc1-n1c(=O)c2c3c(sc2n2c(SC(C)C)nnc12)CCC3  -4.22%
16. CCSc1nnc2n(-c3ccc(OC)cc3)c(=O)c3c4c(sc3n12)CCCC4  -6.75%
17. CCN(CC(=O)Nc1ccc2c(c1)OCCO2)C(=O)/C=C/c1ccc(F)cc1  -7.2%
18. O=C(NN1C(=O)C2C3c4ccccc4C(c4ccccc43)C2C1=O)c1ccc(Cl)cc1 (stereo not shown)  -8.19%
19. COC(=O)CSc1nc(N)c(C#N)c(C(C)C)c1C#N  -8.45%
20. CN(C)c1ccc(/C=C(\NC(=O)c2ccccc2)C(=O)NCCCn2ccnc2)cc1  -9.78%
21. Cn1c(=O)c2c3c(sc2n2c(SCc4ccccc4)nnc12)CCCC3  -9.93%
22. CC(C)(C)c1ccc(C(=O)NCCCn2ccnc2)cc1.Cl  -11%
23. CC(C)N(C(=O)CSc1nnc(NC(=O)C2CCC2)s1)C(C)C  -11.1%
24. COc1ccccc1-n1c(=O)c2c3c(sc2n2c(SC)nnc12)CCC3  -12.5%
25. O=C(NCCCn1ccnc1)c1ccc(Cl)c(Cl)c1  -17.3%
26. CCOC(=O)c1nc(C)nc(Sc2n[nH]c(-c3cc(C(F)(F)F)cc(C(F)(F)F)c3)n2)c1C  -19.5%
27. C=C(C)CSc1nnc2n(C)c(=O)c3c4c(sc3n12)CCC4  -21.6%
28. CN(C)CCCNC(=O)c1ccc(Cl)c(S(=O)(=O)N(C)c2ccccc2)c1.Cl  -35%
29. COc1ccc(-c2nn(-c3ccccc3)cc2C(=O)NCCCn2ccnc2)cc1  -39.4%
30. CCCc1cc(=O)oc2c(CN(CC)CC)c(O)c(Cl)cc12  -39.8%
31. Cc1ccc(C(=O)N/C(=C/c2ccccc2F)C(=O)NCCCn2ccnc2)cc1  -40.5%
32. O=C(NCCCn1ccnc1)/C(=C\c1ccccc1Cl)NC(=O)c1ccccc1  -41.2%
33. O=C(NCCCn1ccnc1)c1cn(-c2ccccc2)nc1-c1ccccc1  -47.1%
34. CCCSc1nnc2n(-c3ccccc3OC)c(=O)c3c4c(sc3n12)CCC4  -56.8%
35. CN(c1ccccc1)S(=O)(=O)c1cc(C(=O)NCCCn2ccnc2)ccc1Cl  -60.3%
36. CSc1ccc(/C=C(/NC(=O)c2ccccc2)C(=O)NCCCn2ccnc2)cc1  -60.8%
37. O=C(NCCCn1ccnc1)c1cn(-c2ccccc2)nc1-c1ccc(F)cc1  -64%
38. C=CCSc1nnc2n(-c3ccccc3OC)c(=O)c3c4c(sc3n12)CCC4  -64.5%
39. O=C(NCCCn1ccnc1)/C(=C/c1ccccc1)NC(=O)c1ccccc1  -70.3%
40. CCCSc1nnc2n(C)c(=O)c3c4c(sc3n12)CCC4  -71.5%
41. CC(C(=O)NCCCn1ccnc1)(c1ccccc1)c1ccccc1.Cl  -73.1%
42. O=C(NCCCn1ccnc1)/C(=C/c1ccc(Cl)cc1)NC(=O)c1ccccc1  -74.7%
43. O=C(NCCCn1ccnc1)/C(=C\c1ccccc1F)NC(=O)c1ccccc1  -75%
44. O=C(NCCCn1ccnc1)/C(=C/c1ccc(F)cc1)NC(=O)c1ccccc1  -75.6%
45. O=C(NCCCn1ccnc1)/C(=C\c1ccc(Br)cc1)NC(=O)c1ccccc1  -75.8%
46. CC(C)c1ccc(/C=C(\NC(=O)c2ccccc2)C(=O)NCCCn2ccnc2)cc1  -78.2%
